Screening data (PubChem BioAssay)
Only some compounds are listed: those with a hit (about 6.8% of all), similar ones and a draw of the others.
SW480 rereplic = A quantitative high throughput screen for small molecules that induce DNA re-replication in SW480 colon adenocarcinoma cells | Potency, µM (highest dose often 46.1 µM), for the others: at the top dose re-replication activation, most hits filed as activators | AID 624297, 2012 | hit rate 1.8% among 340,000 | SW480 DNA re-replication, Hoechst DNA content imaging, 48 h; note: % of control where 0% means no effect; nearly all actives have a fitted effect of over 55% in size
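Treated cells incubate 48 hr (37 C, 5% CO2), are stained 40 min with Hoechst, and nuclear fluorescence is enumerated; a rise in nuclei with high DNA signal marks re-replication.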
KB-3-1 cytotox = qHTS assay for MDR1-selective chemotherapeutics: Primary screen using the parental adenocarcinoma cell KB-3-1; AID 1347075, 2019; hit rate 1.4% among 400,000; KB-3-1 viability, CellTiter-Glo ATP luminescence, 72 h; Potency, µM (highest dose often 46.1 µM), hits mostly cytotoxic; note: % is set by controls: 0 for no effect and ±100 for the full control effect; nearly all actives have a fitted effect of over 60% in size
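KB-3-1 parental drug-naive adenocarcinoma cells in DMEM/10% FBS, incubated 72 h at 37 C with pin-transferred compounds across a concentration series. Viability by CellTiter-Glo luminescence; concentration-response curves fitted after normalization.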
KB-V1 cytotox = qHTS assay for MDR1-selective chemotherapeutics: Primary screen using the drug-selected MDR subline cells KB-V1 | KB-V1 MDR cells viability, CellTiter-Glo, 72 h | Potency, µM (top dose mostly 46.1 µM), usual class: cytotoxic | hit rate 3.4% among 400,000; note: % is set by controls: 0 for no effect and ±100 for the full control effect; nearly all actives have a fitted effect of over 60% in size
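KB-V1 cells (P-gp-expressing MDR subline of KB-3-1) in phenol-red-free DMEM with 10% FBS were exposed to library compounds over a concentration series for 72 h at 37 degrees C. Viability read by CellTiter-Glo luminescence; concentration-effect curves fitted after normalization.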
PINK1 modulator = A Quantitative High throughput Screen to Identify Chemical Modulators of PINK1 Expression. PINK1 immunofluorescence, high-content cytometry, 24 h. Potency, µM (highest dose often 76.6 µM), for inactives: at the top dose activation (PINK1 increase), hits mostly activators. hit rate 0.2% among 410,000. AID 624263, 2012; active = well fitted activation curve with a large enough effect; inconclusive = small, poorly fitted or top-dose-only effect; cell line not stated here; note: % of control where 0% means no effect; nearly all actives have a fitted effect of over 65% in size
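Fluorescence from anti-PINK1 antibody, together with nuclear and cell stains, was scanned on a laser-scanning cytometer. Before staining, stable-line cells were incubated 24 hours with compounds at 5 concentrations; primary antibody 12 h at 10 degrees C.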
MCF10A rerep = A quantitative high throughput screen for small molecules that induce DNA re-replication in MCF 10a normal breast cells; MCF 10A DNA re-replication, Hoechst nuclear intensity, 48 h; Potency, µM (series often up to 46.1 µM), for the others: at the highest dose activity, positive = re-replication, actives largely listed as activators; hit rate 2.9% among 350,000; note: % of control where 0% means no effect; nearly all actives have a fitted effect of over 50% in size
TSG101-PTAP inh = qHTS Assay for Iinhibitors of HIV-1 Budding by Blocking the Interaction of PTAP/TSG101. Potency, µM (doses to about 115 µM), for inactives: at the highest dose activity change, negative = inhibition, hits mostly inhibitors. 340,000 tested, under 10 active. Fluorescence polarization, FITC-PTAP peptide / Tsg101 binding. Tumor susceptibility gene 101 protein (Homo sapiens), Q99816; active = well fitted inhibition curve with a large enough effect in the main read-out, with a control signal flat, not every such curve was filed as active; inconclusive = small, poorly fitted or top-dose-only effect, or effect the other way, or a change in a side signal; inactive = no such curve, though single readings can be large or run the other way; note: % of control where 0% means no effect
Target sequence (Q99816 whole entry, looked up): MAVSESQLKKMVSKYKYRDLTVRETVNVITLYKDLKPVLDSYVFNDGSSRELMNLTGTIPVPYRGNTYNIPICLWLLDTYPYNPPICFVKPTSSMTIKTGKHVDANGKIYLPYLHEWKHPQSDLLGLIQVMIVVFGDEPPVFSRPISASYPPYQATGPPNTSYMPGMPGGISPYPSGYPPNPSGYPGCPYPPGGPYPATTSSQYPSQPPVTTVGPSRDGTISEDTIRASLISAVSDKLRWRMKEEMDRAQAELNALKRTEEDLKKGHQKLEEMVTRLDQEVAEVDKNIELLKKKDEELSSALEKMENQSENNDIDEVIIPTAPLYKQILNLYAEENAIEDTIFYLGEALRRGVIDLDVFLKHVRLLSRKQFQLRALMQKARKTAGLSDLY
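Fluorescence anisotropy tracks displacement of a FITC-tagged PTAP peptide (50 nM) from the Tsg101 binding domain (10 uM), following a 20 min room-temperature incubation at pH 7.5.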
The depositor's hits bear a star; i = inactive; ? = inconclusive; . = no result given; ! = not active in a repeat; [ ] = remark or other dose. Unless noted, calls come from the whole dose curve; as a rule, active = well fitted curve in the direction sought with a large enough effect; inconclusive = small, poorly fitted or top-dose-only effect, or another doubt; inactive = no such curve, though single readings can be large; an effect the other way counts as inactive or inconclusive. Potency is the fitted concentration of half-maximal effect.

SMILES | SW480 rereplic | KB-3-1 cytotox | KB-V1 cytotox | PINK1 modulator | MCF10A rerep | TSG101-PTAP inh
CCOc1ccc(-n2cc(-c3ccccc3)c3c(N4CCC(C)CC4)ncnc32)cc1 | . | . | . | 1% | . | .
CCC(C)Sc1cccc(-c2nc3cc(C)ccn3c2NC2CCCCC2)c1 (stereo not given) | ? | ? | 16µM*! | 14µM* | 18µM* | -1%
Cc1cccc(/C=N/NC(=O)c2ccccc2OCc2cccc(Br)c2)n1 | 19% | i | i | 7% | 18µM* | -7%
Cc1cc(=O)[nH]c(SCC(=O)Nc2nc3ccccc3s2)n1 | ? | i | ? | 2% | 0.58µM* | -3%
COc1ccc(-c2cc(C(F)(F)F)n3nc(C(=O)N4CCCCC4)cc3n2)cc1 | 7% | i | ? | -1%[38.3 µM] | 9% | -10%
Cc1cc(NC(=O)CCCN2C(=O)/C(=C/c3ccccc3Cl)SC2=S)no1 | ? | ? | 21µM* | ? | 8% | .
Cc1cccc(-n2ncc3c(NCc4ccc5c(c4)OCO5)ncnc32)c1 | -29% | i | i | . | -2% | -2%
O=c1cc(-c2ccccc2)[nH]c2ccc(F)cc12 | 1.6µM* | 1.2µM* | ? | 7% | 2.1µM* | 1%
COCc1cc(=O)[nH]c(/N=C(\N)Nc2cccc(C)c2)n1 | 6% | i | ? | -3% | -184%[0.0737 µM] | -1%
CC(Oc1ccccc1)C(=O)Nc1ccccc1C(=O)OCc1cc(=O)n2nc(C(C)C)sc2n1 (stereo not given) | . | . | . | 2% | . | .
CC1=CC(C)(C)Nc2ccc(OC(=O)c3ccco3)cc21 | 18µM* | i | i | . | 4.1µM* | -6%
CCc1cc(-c2[nH]ncc2-c2ccc3c(c2)OCO3)c(O)cc1O | 9% | i | 9.2µM* | . | -14% | -7%
COc1cc(OC)c(NC(=O)CSC2=Nc3ccccc3N=C(c3ccc(F)cc3)C2)cc1Cl | . | i | i | 4% | . | .
O=C(Nc1ccc(Br)c(C(F)(F)F)c1)c1ccccc1 | -4% | i | 16µM* | ? | ? | 0%
CCOc1cccc2sc(N(CCCN(C)C)C(=O)c3ccc(S(=O)(=O)N(C)Cc4ccccc4)cc3)nc12 | ? | i | i | -1% | ? | -1%
CCOC(=O)Nc1ccc2nc(N3CCCCCC3)sc2c1 | 10µM* | i | ? | 12% | 15µM* | -4%
O=C(c1ccccc1)c1ccc(OCC(O)CN2CCOCC2)cc1 (stereo not given) | 0% | i | i | -1% | -1% | -4%
O=[N+]([O-])c1ccc(-n2nnnc2-c2ccccc2)cc1 | -105% | i | i | 0% | ? | -5%
C=Cc1c(C)/c2[n-]/c1=C\c1[n-]c(c(CC)c1C)/C=c1\[n-]c3c(c1C)C(=O)C(C(=O)[O-])C=3c1[n-]c(c(C)c1CCC(=O)[O-])\C=2.[Cu].[Na+].[Na+] (stereo not given) | -19% | . | . | . | -16% | .
CCCCOC(=O)c1ccc(N)cc1 | -6% | i | i | 2% | ? | 3%
CCOCC(=O)NC1CCc2cc(OC(=O)COCC)c(OC)c(OC)c2-c2ccc(SC)c(=O)cc21 (stereo not given) | 0.082µM* | 0.0092µM* | 16µM* | 5% | ? | 0%
Nc1nc(=S)c2n[nH]nc2[nH]1 | . | ? | i | 3% | . | .
CCCc1nnc(NC(=O)c2ccc(S(=O)(=O)N(C)c3ccccc3OC)cc2)s1 | 4% | i | 15µM* | 0% | ? | 2%
Cc1ccc2c(CC(=O)NCc3ccccc3)coc2c1C | . | ? | ? | 11% | . | .
CCNc1nc2c(c(=O)n(C)c(=O)n2C)n1CCCc1ccccc1 | 23µM* | ? | ? | 0% | ? | -3%
SMILES | SW480 rereplic | KB-3-1 cytotox | KB-V1 cytotox | PINK1 modulator | MCF10A rerep | TSG101-PTAP inh
COc1ccc(CNC(=O)CSc2nnc3c(n2)[nH]c2ccccc23)cc1 | -1% | i | i | 3% | -6% | -5%
O=C(CSc1nnc(-c2ccc(Cl)cc2)n1Cc1ccco1)Nc1ccc2c(c1)OCCO2 | 1% | i | 4.1µM* | -2%[38.3 µM] | ? | -5%
COc1ccc(NC(=O)Cc2ccccc2)cn1 | 1% | i | i | 1% | 1% | -14%
Cc1noc(-c2ccc(-c3noc(-c4cccc(Cl)c4)n3)cc2)n1 | . | i | i | 3% | . | .
O/C(=C\c1nc2ccccc2[nH]1)c1cccs1 | ? | i | i | 1% | ? | 1%
O=S(=O)(NCc1ccncc1)c1ccc(S(=O)(=O)NCC2CCCO2)cc1 (stereo not given) | 19% | 23µM* | i | . | 6.5µM* | -5%
CC(CN1CCOCC1)OC(=O)c1ccc(Br)cc1 (stereo not given) | ? | ? | ? | 0% | ? | -1%
COP(=O)(OC)c1nc(-c2cccc3ccccc23)oc1NCc1ccccc1 | 13µM* | ? | 12µM* | 9% | 18µM* | 0%
O=C(/C=C/c1ccco1)NC(=S)Nc1ccc(O)c(-c2nc3ccccc3s2)c1 | ? | 5.8µM* | ? | -1% | 8.2µM* | 0%
COc1ccc(NC(=O)CN(C)CC(=O)c2c(C)[nH]c3ccccc23)cc1 | -4% | i | 7.3µM* | 6% | ? | 1%
CCn1c(SCC(=O)NC2CCCCC2)nc2c(c1=O)SC(C)C2 (stereo not given) | -2% | i | 2.3µM* | -1% | 0% | 1%
COc1cccc(C(=O)Nc2nnc(S(=O)(=O)N(C)Cc3ccccc3)s2)c1 | 12µM* | i | i | 4% | 3% | -5%
Cc1noc(C)c1C(=O)N1CCN(C(=O)c2sc3cc(Cl)ccc3c2Cl)CC1 | 0% | i | 23µM* | 1%[38.3 µM] | -3% | .
CCOc1ccc(NS(=O)(=O)c2ccc3c(c2)oc(=O)n3C)cc1 | -5% | i | 15µM* | 0%[38.3 µM] | -3% | -8%
Cc1cccc(OCC(=O)NC(C)C(=O)N/N=C/c2c(OCc3ccccc3)ccc3ccccc23)c1 (stereo not given) | ? | ? | 16µM* | 2%[38.3 µM] | 0% | -11%
CCn1cc2nc(SCc3cccc(C(F)(F)F)c3)n(Cc3ccc(C)cc3)c(=O)c2n1 | . | i | ? | 1% | . | .
CC(=NNC(=O)c1ccncc1)c1ccc(O)cc1O | ? | ? | i | -2% | ? | -2%
CC(C)NC(=S)N/N=C1\CCCCC1C1CCCCC1 (stereo not given) | ? | ? | ? | 6%[38.3 µM] | 18µM* | 1%
